Source: PubChem BioAssay (several laboratories)
Calb FLC: affects C. albicans growth with fluconazole; C. albicans CaCi-2 (fluconazole-resistant clinical isolate) + fluconazole, Alamar Blue growth, 48 h; growth inhibition, % (concentration not given with the values); actives 0.57% (n = 300,000);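 active = growth inhibition above about 58% in most replicates, limit read from the data, passing the limit was not always enough; inconclusive = exactly half the replicates above a set limit; inactive = most replicates below a set limit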;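 also: all wells also contain fluconazole at 8 µg/ml as a sub-toxic cotreatment; 0% = median of DMSO wells and 100% = median of geldanamycin control wells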
SUMO Mot1 rescue: inhibitors of SUMOylation pathway: yeast Mot1-301 growth rescue | growth rescue, % at 18.8 µM | S. cerevisiae Mot1-301 growth rescue, ATP luminescence, 38.5C; percent above DMSO median, 100 means doubled | AID 2716 | actives 1% (n = 320,000);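 active = every valid replicate shows activation above 250% relative to neutral control wells; inactive = the rest, any valid replicate at or below 250%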;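 also: OY570 slx delta 5 strain wells were the positive control but not used for scaling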
NadD inh: inhibitors of Staphylococcus aureus NadD. purified NadD enzyme, colorimetric absorbance read-out. inhibition, % at 20 µM. actives 0.78% (n = 360,000); in the data active = inhibition above about 26%
ATG4B inhibitor: inhibitors of human ATG4B cysteine protease. Q9Y4P1. ATG4B cleavage of LC3-PLA2, NBD-HPC fluorescence, 1 h. inhibition, % at 8.33 µM. actives 0.51% (n = 340,000). AID 504462; in the data active = inhibition above about 40%
FAS TE block: inhibitors of human fatty acid synthase thioesterase domain. P49327. recombinant FAS-TE, OMFH fluorogenic substrate, fluorescence endpoint. inhibition, % at 15 µM. actives 0.67% (n = 360,000). AID 602261;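 active = compounds whose normalised, plate-corrected inhibition of enzyme fluorescence in the single-dose primary screen is 50% or more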;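 also: 0% = DMSO with enzyme and 100% = substrate without enzyme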
ATG4B confirm: ATG4B (human) inhibition, single-dose confirmed. shares compounds with ATG4B inhibitor. ATG4B protease fluorescent substrate cleavage assay. inhibition, % at 8.33 µM. actives 92% (n = 320). AID 504757; in the data active = inhibition above about 39%
PLA2 counter: inhibits human PLA2, flagging false ATG4B inhibitors; actives 66% (n = 1,600); AID 588402; purified PLA2, NBD-C6-HPC fluorescence, 45 min; inhibition, % at 8.33 µM; shares compounds with ATG4B inhibitor; in the data active = inhibition above about 50%
Numbers without * were called inactive; ? = inconclusive; / = no result shown. This is a sample that favours compounds with a hit; in the whole collection about 3.1% have one here.

SMILES	Calb FLC	SUMO Mot1 rescue	NadD inh	ATG4B inhibitor	FAS TE block	PLA2 counter	others
C[C@H](CO)N1C[C@H](C)[C@@H](CN(C)S(C)(=O)=O)OCc2cnnn2CCCC1=O	/	/	1	/	-9	/
Cc1cccc2nc(-c3cccnc3)c(NCCC(C)C)n12	-26	13	-17	40*	15	51*
Cn1nc(C(=O)OCc2ccc(Br)cc2F)c2ccccc2c1=O	2	-18	-11	1	30	/
O=[N+]([O-])c1cc2cccnc2c2ncccc12	12	2	2	-2	-9	/
Cc1ccccc1Oc1nc2c(C)cccn2c(=O)c1/C=C(\C#N)C(=O)Nc1c(C)n(C)n(-c2ccccc2)c1=O	1	7	12	53*	14	66*
O=C(Nc1ccc(N2CCOCC2)cc1)C1CC(O)CN1S(=O)(=O)c1ccc(Cl)cc1 (stereo not given)	-22	14	0	-6	-6	/
COCCCN1C(=O)C(CC(=O)NCCN2CCOCC2)CC(C(=O)N2CCOCC2)=C1C (stereo not given)	/	/	9	/	-4	/
COCCCn1c(SCC(=O)N2CCOCC2)nc2cc(Cl)ccc2c1=O	/	10	1	-7	-5	/
O=c1c2ccccc2nc(SCc2nnc(-c3ccccc3)o2)n1-c1ccccc1	25	4	4	72*	41	73*
Cc1ccc(S(=O)(=O)Nc2ccc3c4c(cccc24)CC3)c(C)c1	-10	-9	-4	63*	11	78*
N#Cc1c(NC(=O)C2CC(c3c(F)cccc3Cl)=NO2)sc2c1CCC2 (stereo not given)	5	6	-5	59*	22	53*
Cc1c(Cl)cccc1NC(=S)NCC1COc2ccccc2O1 (stereo not given)	-42	-12	1	88*	19	89*
O=C(NCc1c(Cl)cccc1Oc1ccccc1)c1ccccc1	-12	-17	-6	47*	21	57*
CCSc1nnc(SCC(=O)NC2CCCCC2)s1	/	-5	0	-5	-4	/
O=[N+]([O-])c1ccc(C(O)C[n+]2ccccc2)cc1 (stereo not given)	-2	-12	13	-1	-4	/
CCCCc1cc(=O)oc2c(C)c(OCC(=O)N3C[C@H]4C[C@@H](C3)c3cccc(=O)n3C4)ccc12	2	-20	4	-9	0	/
O=C1C2C3C=CC(C3)C2C(=O)N1/N=C/c1cn(Cc2ccccc2)c2ccccc12 (stereo not given)	-5	-11	6	48*	16	57*
CC(=O)Nc1cc(C(=O)N2CCc3ccccc3C2)ccc1Sc1ccc(Cl)cc1	-3	32	0	40*	10	51*
Clc1cccc(Cl)c1CNc1ccc(N2CCCC2)cc1	4	47	/	43*	/	42	ATG4B confirm=64*
COc1ccc(Cl)cc1C(=O)NC(=S)Nc1cc(-c2nc3ccccc3[nH]2)ccc1C	-20	-9	34*	66*	29	79*
O=C(NCc1ccc(Cl)c(Cl)c1)C1CCCC1	-8	6	-3	-7	22	/
COc1ccc(/C=C/C(=O)c2ccc(C)c([N+](=O)[O-])c2)cc1O	-7	27	-3	-8	-9	/
CC12CCC(=O)N1C(C(=O)Nc1nc(-c3ccccc3)cs1)CS2 (stereo not given)	-3	215	-3	0	-6	/
Nc1nn(-c2ccccc2)c(N)c1N=Nc1ccc2c(c1)OCO2	6	5	0	41*	3	40	ATG4B confirm=76*
Cc1ccc(C(=O)NCC(=O)NC23CC4CC(CC(C4)C2)C3)cc1	-20	19	-4	0	1	/
Cc1ccc(C)c(N2CCN(C(=O)CCCn3c(=S)[nH]c4cc5c(cc4c3=O)OCO5)CC2)c1	?	60	29	52*	19	62*
CCCCCOc1ccc(/C=c2\sc3nc(=O)c(-c4ccccc4)nn3c2=O)cc1OC	-4	0	7	-3	-11	/
O=c1c(Cc2ccccc2)c(O)ccn1CCc1cnc[nH]1	16	-2	-4	-4	0	/
Cc1nnc(C)n1/N=C/c1ccc(-c2ccccc2Cl)o1	12	49	-13	7	-2	/
O=S(=O)(c1ccccc1)N1CCN(c2cccc(Cl)c2)CC1	3	41	-5	51*	25	61*
